About 35 (0.009%) of roughly 390,000 compounds were called active. Roughly 6% stayed inconclusive and do not appear here. The sample as a whole holds a higher share of actives than the screen did. Values without a mark were called inactive. Calls come from the whole dose curve; as a rule, active = well fitted inhibition curve with a large enough effect in the polarisation, with a control signal flat (not every such curve was filed as active); inconclusive = small, poorly fitted or top-dose-only effect, or effect the other way, or a change in a side signal; inactive = no such curve, though single readings can be large or run the other way; the % refers to the polarisation.

Chain of Peptidyl-prolyl cis-trans isomerase NIMA-interacting 1 (Homo sapiens) (Q13526 whole entry, looked up): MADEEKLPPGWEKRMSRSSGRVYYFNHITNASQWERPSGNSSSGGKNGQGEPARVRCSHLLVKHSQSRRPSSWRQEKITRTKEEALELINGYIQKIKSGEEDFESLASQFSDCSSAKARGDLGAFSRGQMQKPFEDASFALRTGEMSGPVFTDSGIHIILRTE

The test concerns the target Peptidyl-prolyl cis-trans isomerase NIMA-interacting 1 (Homo sapiens) (UniProt Q13526). Kind of test: qHTS Assay to Find Inhibitors of Pin1. The following applies: Pin1 FP peptide displacement, HiFluor488, 10 min; series mostly up to 115 µM. The source says:
NIH Molecular Libraries Probe Production Network [MLPCN]
NIH Chemical Genomics Center [NCGC]
The unique chemical properties of Pro allow for the adoption of two completely distinct amide bond conformations (cis and trans). Peptidyl-prolyl cis/trans isomerases (PPIases) are evolutionary conserved enzymes that catalyze cis/trans isomerization of peptidyl-prolyl peptide bonds. Distinct from all other PPIases such as cyclophilins and FK506-binding proteins (FKBPs), Pin1 binds a subset of phos.Ser/Thr-Pro-containing proteins using its protein-targeting WW domain and isomerizes only specific phos.Ser/Thr-Pro bonds, which cannot be effectively catalyzed by other known PPIases.
Pin1-catalyzed conformational regulation can control a spectrum of activities of many key regulators in diverse cellular processes such as cell growth, genotoxic and other stress responses, immune response, germ cell development, neuronal differentiation and survival. Pin1 has emerged as a novel molecular timer that modulates its multiple targets at various steps of a given cellular process to synergistically control the amplitude and duration of a cellular response or process. Importantly, Pin1 is tightly regulated by multiple levels and its deregulation has an important role in a growing number of pathological conditions, including cancer, Alzheimer's disease, aging, asthma and microbial infection, providing a potentially new therapeutic option.
The goal of this screen is to find small-molecule inhibitors of Pin1 using a fluorescence polarization competition assay. A HiFluor-488-labeled peptide binds to the active site of Pin1 and can be displaced by compounds. Compounds were screened as a concentration-titration series that ranged from 57 uM to 0.7 nM.
NCGC Assay Protocol Summary:
Pin1 (0.6 uM) was dispensed into black, solid 1536-well plates at 2 uL/well in 10 mM HEPES (pH 7.5), 10 mM NaCl, 0.01% Tween20, 1 mM DTT, and 1% glycerol. Then, 23 nL of compounds or DMSO were delivered to each well using a pin tool. Two uL of Pin1-1b-HiFluor488 peptide (10 mM HEPES (pH 7.5), 10 mM NaCl, 0.01% Tween20, 1 mM DTT, and 1% glycerol, 0.02 uM Pin1-1b-HiFluor488) was then dispensed, and plates were incubated at room temperature for 10 min. The plates were measured on a ViewLux plate reader for fluorescence polarization signal using a 480/20 nM nm excitation filter and 540/25 nM nm S and P emission filters with a 20 second exposure. The %Activity was determined from the corrected fluorescence polarization values. Unlabeled Pin1-1c peptide was used as a control (3.5 mM two-fold serial; 20 uM final concentration) along with a 1x (0.3 uM) and 0x (no-enzyme) Pin1 enzyme control to normalize %Activity of identified inhibitors; 0x enzyme values corresponded to 100%Activity (full inhibition), while 1x Pin1 enzyme values were used to normalize 0%Activity (no inhibition).
Concentration-response curves were fitted to the signals arising from the resulting fluorescence polarization. The concentration-effect curves were then classified based on curve quality (r2), response magnitude and degree of measured activity, and compounds were subsequently categorized based on their curve class.
Keywords: Peptidyl prolyl isomerase, Pin1, fluorescence polarization, MLSMR, MLPCN, NIH Roadmap, qHTS, NCGC
Background: In qHTS, concentration-response curves come from the screen itself.
On to `Cc1cccc(CNC(=O)c2cnc3sc(N4CCCCC4)nn3c2=O)c1`, for which the activity, negative = inhibition entry is “inactive”.
To `CCOC(=O)N1CCc2c(sc3c2c(=O)n(Cc2ccccc2)c(=O)n3CC(=O)Nc2cccc(C)c2)C1` belongs “inactive”; to `NC(=O)C1CCN(C(=O)c2cccc(NC(=O)c3nsc4ccccc34)c2)CC1`, “inactive”.
The value for `COC(=O)c1cnn(-c2ccc(C(=O)Nc3ccc(OC(F)(F)F)cc3)cc2)c1N` was “inactive”.
To `O=C1NS(=O)(=O)c2ccccc21` belongs “inactive”; to `COc1ccc(C2=Nn3c(nnc3-c3ccccc3O)SC2)cc1`, “inactive”; to `Cc1noc(C)c1-c1ccc2ncnc(NCc3ccc(F)c(F)c3)c2c1`, “inactive”.
As for `COc1ccc(N2CCN(S(=O)(=O)c3ccc4c(c3)CC(=O)N4)CC2)cc1`, the activity, negative = inhibition result was “inactive”.
Regarding `CC(CNC(=O)c1nnc(Cc2cccc(F)c2)o1)c1ccccc1` (stereo unspecified), the activity, negative = inhibition result is “inactive”.
To `Cc1nn2c(=O)cc(COC(=O)c3ccccc3NC(=O)COc3ccccc3C)nc2s1` belongs “inactive”; to `COC(=O)C(CC(C)C)NS(=O)(=O)c1cc(Br)ccc1Br` (stereo unspecified), “inactive”.
The value for `CC(C)(C)c1ccc(C(=O)NCC(c2ccc(Cl)cc2)N2CCOCC2)cc1` (stereo unspecified) was “inactive”.
Regarding `CC(C)(C)NS(=O)(=O)c1cccc(Nc2nn3c(=O)c4ccccc4nc3s2)c1`, the activity, negative = inhibition result was “inactive”.
To `CCN(Cc1ccccc1)C(=O)c1cn(-c2cccc(OC)c2)c(=O)c2ccccc12` belongs “inactive”; to `Brc1ccc2c(c1)NC(c1cccnc1)=NC(c1ccccc1)=N2`, “inactive”.
Regarding `O=S(=O)(c1ccc2nc(NCc3ccccc3Cl)ccc2c1)N1CCCCC1`, the activity, negative = inhibition result was “inactive”.
The value for `COCCNS(=O)(=O)c1cc(-c2nn3c(C)nnc3c3ccccc23)ccc1C` was “inactive”; that for `CN1CCOc2cc(S(=O)(=O)N3CCN(S(=O)(=O)c4c(F)cccc4F)CC3)cnc21` was “inactive”.
In the case of `Cc1cccc(C(=O)NCCc2nc3ccccc3n2Cc2ccccc2Cl)c1`, the activity, negative = inhibition result is “inactive”.
To `O=C(COc1ccccc1F)Nc1ccc(C(=O)OCc2cc(=O)n3nc(C4CC4)sc3n2)cc1` belongs “inactive”.
The value for `Cc1c(Cl)cccc1NC(=O)CCS(=O)(=O)c1ccc2c(c1)oc(=O)n2C` was “inactive”; that for `CCCCN(C)CCCNC(=O)CN1N=C(c2ccc(OC)cc2)CCC1=O` was “inactive”.
The value for `COc1ccc(CC(=O)N2CC(=O)Nc3ccc(Br)cc3C2c2ccc(F)cc2)cc1OC` (stereo unspecified) was “inactive”; that for `Oc1ccc(Br)cc1C1C=C(c2ccc3c(c2)OCO3)NC(c2ccc(Cl)cc2)N1` (stereo unspecified) was “inactive”.
As for `COc1ccc(C2Nc3ccccc3C(=O)N2Cc2ccc(Cl)cc2)cc1COc1ccc(NC(C)=O)cc1` (stereo unspecified), the activity, negative = inhibition result is “inactive”.
For `COc1ccc(CN(Cc2ccccc2)C(=O)c2ccc(O)cc2)cc1COc1ccc(NC(C)=O)cc1`, the activity, negative = inhibition entry is “inactive”.
With `COc1ccc(C2/C=C\CN(C(=O)c3ccc(C)cc3)C(Cc3ccccc3)C(=O)N2Cc2ccc(F)cc2)cc1` (stereo unspecified), the activity, negative = inhibition entry is “inactive”.
Take `Cc1ccc(S(=O)(=O)N2CCN(c3nc(-n4cnc5ccccc54)nc4ccccc34)CC2)cc1`: the activity, negative = inhibition result was “inactive”.
The value for `O=C(c1ccco1)n1nc(-c2ccc(Cl)cc2)nc1NCc1ccccc1` was “inactive”; that for `N#Cc1nc(NCc2ccc(Cl)c(Cl)c2)c2ncn(CCCO)c2n1` was “inactive”.
To `Cn1c(=O)oc2cc(S(=O)(=O)CCC(=O)NCCc3ccc(Cl)cc3)ccc21` belongs “inactive”.
The value for `O=C(CSCc1cnn(-c2ccccc2)c1-n1cccc1)NCc1ccc(Cl)cc1` was “inactive”; that for `N#CN1CCC(NS(=O)(=O)c2cccc(F)c2)C1` (stereo unspecified) was “inactive”.
As to `COC(=O)c1ccc(NC(=O)c2cnn(-c3ccc(Cl)cc3)c2C2CCN(C(=O)OC(C)(C)C)CC2)cc1`, the activity, negative = inhibition result was “inactive”.
The value for `COc1ccc(N2CCN(C(=O)c3c(C)oc4nc(C)nc(N5CCCC5)c34)CC2)cc1` was “inactive”.
As for `O=S1(=O)N=C(Oc2cccc(Br)c2)c2ccccc21`, the activity, negative = inhibition result is “inactive”.
On to `CS(=O)(=O)c1ccc(-c2nnc(NC(=O)c3ccc4c(c3)OCCO4)o2)cc1`, for which the activity, negative = inhibition entry is “inactive”.
The value for `COc1cc(OC)c(NC(=O)c2nc(-c3ccncc3)no2)cc1Cl` was “inactive”.
To `O=C(c1ccccc1F)N1CCC(c2nc3c(nnn3Cc3cccc(F)c3)c(=O)[nH]2)CC1` belongs “inactive”.
Take `COc1ccccc1/C=C/c1nc(C#N)c(NC(C)c2ccccc2)o1` (stereo unspecified): the activity, negative = inhibition entry was “inactive”.
To `O=C1CCCC2=C1[C@@]1(CCC(c3ccccc3)C1)N=C(Nc1nc3ccccc3o1)N2` (stereo partly specified) belongs “inactive”; to `CCOc1ccc2oc(=O)cc(CN3CCN(C(=O)c4ccc(F)cc4)CC3)c2c1`, “inactive”; to `O=C1CC(c2ccccc2)CC2=C1C(c1ccco1)n1nc(C(F)(F)F)nc1N2` (stereo unspecified), “inactive”.
To `COc1ccc(OC)c(NC(=O)CSc2nc3ccccc3nc2N2CCCCC2)c1` belongs “inactive”; to `CC(C)c1ccc(NC(=O)C2CCN(c3nc(-c4ccc(C(C)C)cc4)no3)CC2)cc1`, “inactive”; to `O=C(O)c1ccc(Cn2c(SCc3ccc(F)cc3)nc3ccncc32)cc1`, “inactive”.
Take `O=c1c2ccccc2nc2sc(Nc3ccc(Oc4ccccc4)cc3)nn12`: the activity, negative = inhibition entry is “inactive”.
To `Cc1cc(C)n2ncc(C(=O)Nc3cccc(C#N)c3)c2n1` belongs 1.24% [at 28.7 µM].
`Cc1ccc(CNc2ncnc3cc(-c4ccc5c(c4)OCO5)ccc23)o1`: the activity, negative = inhibition result was “inactive”.
To `COc1ccc(Cn2cc(C(=O)c3ccc(C)cc3)c(=O)c3cc(OC)c(OC)cc32)cc1` belongs “inactive”; to `COc1ccc(Cl)cc1NC(=O)CSc1nc2ccccc2c2nc(-c3ccccc3)nn12`, “inactive”; to `CCCCn1c(=O)c2oc3ccccc3c2n(CC(=O)Nc2ccccc2OC)c1=O`, “inactive”.
Turning to `N#CN1CCC(NC(=O)c2ccc(F)cc2)CC1`, the activity, negative = inhibition result was “inactive”.
As to `COc1ccc(CCC(=O)NCc2ccc3c(c2)CCN3C(=O)c2ccc(F)cc2)cc1`, the activity, negative = inhibition entry is “inactive”.
To `CCOC(=O)c1ccc(NC(=O)CC2C(=O)N(c3ccccc3)C(=O)N2Cc2cccs2)cc1` (stereo unspecified) belongs “inactive”; to `COc1ccc(C2Nc3cccc(OC)c3C(=O)N2Cc2ccccc2)cc1COc1ccc(NC(C)=O)cc1` (stereo unspecified), “inactive”.
The value for `O=S(=O)(NCCc1nnc2ccc(SCc3ccc(Cl)cc3Cl)nn12)c1ccccc1` was “inactive”; that for `CCOc1ccccc1C(=O)Nc1ccc(S(=O)(=O)N2CCCCC2c2cccnc2)cc1` (stereo unspecified) was “inactive”; that for `COc1ccc(C(=O)N(Cc2ccccc2)Cc2ccc(OC)c(COc3ccc(NC(C)=O)cc3)c2)c(O)c1` was “inactive”.
As to `COc1ccccc1Cc1nc2ccccc2nc1SCC(=O)N1CCCc2ccccc21`, the activity, negative = inhibition entry was “inactive”.
The value for `CCCOc1ccc(NC(=O)CC2C(=O)N(c3ccccc3)C(=O)N2Cc2ccco2)cc1` (stereo unspecified) was “inactive”.

The values are drawn from PubChem BioAssay AID504891 (National Center for Advancing Translational Sciences (NCATS), 2011).
